# PubChem BioAssay AID1986 (Sanford-Burnham Center for Chemical Genomics, 2009)
# Screen size: about 290,000 compounds; about 890 (0.31%) were called active. Rule as the data show it: active = inhibition mostly above about 52% (no sharp cut-off); inactive = mostly below about 76%. Many of the other results were omitted from the sample, so actives are more common in it than they were.
# Experiment: inhibitors of HIV fusion peptide binding, primary screen, biochemical, uHTS, fluorescence dequenching (AID 1986)
# Details: cell-free peptide binding, 30 min, stronger effect = higher value
# [1] = measured here: repeat confirmation average inhibition, at 18.6 µM
SMILES,inhibition (at 20 µM),inhibition [1]
NC(=O)NCc1cccc(Cl)c1,2.5% (inactive),–
S=c1[nH]nc(C2CCCCC2)o1,0.3% (inactive),–
C/C(=N\NC(=O)c1c[nH]c2ccccc12)c1ccc(C)o1,0.2% (inactive),–
Cc1cc(OCC(=O)NCc2cccnc2)c2c(C)c(Cc3ccccc3)c(=O)oc2c1,1.1% (inactive),–
Cc1c(C(=O)N2CCCC2)sc(NC(=O)c2cccs2)c1C#N,3.6% (inactive),–
O=C(O)c1cccc(S(=O)(=O)N2CCOCC2)c1,-1% (inactive),–
CCS(=O)(=O)C1=NN2C(=N)/C(=C\c3ccc(OC(=O)c4ccco4)cc3)C(=O)N=C2S1,39.2% (inactive),–
CC(=O)NN1C(=O)c2ccccc2NC1c1ccc(N(C)C)cc1 (stereo not given),-0.9% (inactive),–
COc1cc2ccccc2cc1C(=O)NC(=S)Nc1cc(C(=O)O)ccc1C,51.6% (inactive),-1.6%
CNC(=S)N1CCN(S(=O)(=O)c2ccc3ccccc3c2)CC1,-0.9% (inactive),–
COc1ccc(C2NC(=O)c3ccccc3O2)cc1 (stereo not given),-1.3% (inactive),–
Cc1ccc(Cc2c(C)[nH]c(=S)[nH]c2=O)cc1,0.1% (inactive),–
COc1ccc(/C=c2\sc3nc(-c4ccccc4)c(-c4ccccc4)n3c2=O)cc1OC,-0.1% (inactive),–
COc1cc(/C=N/NC(=S)NCCN2CCOCC2)cc(OC)c1OC,-0.8% (inactive),–
Cc1ccc(CNCc2ccc3c(c2)OCO3)cc1,2.9% (inactive),–
CN(C)c1ccc(O)c2c1CC1CC3[C@@H](N(C)C)C(=O)C(C(N)=O)=C(O)[C@]3(O)C(=O)C1=C2O (stereo not given in full),54% (inactive),4.9%
CC(Oc1ccccc1)C(=O)NNC(=O)c1cccs1 (stereo not given),-0.2% (inactive),–
O=C(O)c1cc(Cl)c(Cl)cc1C(=O)N1CCOCC1,1.9% (inactive),–
CCCCCC/C(C)=C1/SC(=S)NC1=O,24.4% (inactive),–
COc1ccc2c(c1)CC/C(=C/c1ccco1)C2=O,44.1% (inactive),–
CC(=O)c1cc(NC(=O)c2ccc(C)cc2)c(=O)oc1/C=C/N(C)C,25.7% (inactive),–
COc1ccccc1/C=C/C=C1\Oc2c(ccc(O)c2CN(C)C)C1=O,146% (inactive),–
CC(=O)c1cccc(N(CC(=O)N2CCOCC2)S(C)(=O)=O)c1,-1.8% (inactive),–

SMILES,inhibition (at 20 µM),inhibition [1]
Cc1csc(NC(=O)/C=C/c2ccc(C)o2)n1,8.7% (inactive),–
COc1ccc(/C=C2\N=C(C)OC2=O)cc1OC,0.7% (inactive),–
N#C/C(=C/c1ccc(-c2ccc(S(N)(=O)=O)cc2)o1)c1nc2ccccc2s1,149% (inactive),–
CCOC(=O)N1CC=C2C(C#N)=C(N)C(C#N)(C#N)[C@H](c3ccccc3OCC)[C@H]2C1,0.7% (inactive),–
CCc1ccc(-n2cccc2/C=C2/C(=N)N3C(=NC2=O)SN=C3S(C)(=O)=O)cc1,74.8% (active),–
CC(C)NCc1cc(Br)ccc1OCc1ccccc1,0.8% (inactive),–
O=C(C[n+]1ccc(C(=O)NCc2ccccc2)cc1)c1ccc(Cl)cc1,1.3% (inactive),–
COc1cc(/C=C2/C(=O)ON=C2c2ccccc2)ccc1O,10.6% (inactive),–
O=C(O)c1ccccc1NS(=O)(=O)c1cccc(-n2sc3ccccc3c2=O)c1,54.9% (active),–
Cc1c(C(=O)O)sc2nc(/C=C/c3cccc(F)c3)[nH]c(=O)c12,27.7% (inactive),–
Cn1c(CCN2CCCCC2)nc2cc(NC(=O)NC3CCCCC3)ccc21,53.5% (inactive),1.9%
Cc1cc(C)c(N=Cc2c(O)n(-c3nccs3)c(=O)c3ccccc23)c(C)c1,0.6% (inactive),–
Cc1ccc(N=C2NC(=O)/C(=C/C=C/c3ccco3)S2)cc1,52.6% (inactive),1.5%
O=C1c2cccc3c(N4CCCCC4)ccc(c23)C(=O)N1c1ccccc1O,100% (active),–
CCOC(=O)C1CCN(C(=O)Nc2ccc3nc(C)c(C)nc3c2)CC1,0.1% (inactive),–
COc1ccccc1OCC(=O)Nc1ccc(S(=O)(=O)Nc2onc(C)c2C)cc1,-0.4% (inactive),–
c1ccc(CCn2nnnc2CN2CCc3ccccc32)cc1,1.1% (inactive),–
CC(=O)c1cc(NC(=O)c2cccc(C(F)(F)F)c2)c(=O)oc1/C=C/N(C)C,75.6% (active),91.6%
COC(=O)c1cc(O)c(O)c(O)c1,11% (inactive),–
Cc1ccc(S(=O)(=O)N(CC(=O)Nc2ccccc2C(=O)O)c2ccccc2)cc1,10.7% (inactive),–
Cc1c(N=C2N=C(NC(=O)c3ccc(F)cc3)c3ccccc32)c(=O)n(-c2ccccc2)n1C,74.4% (active),–
CC(C)=C1C(=O)NN(c2ccc(C)c(Cl)c2)C1=O,66.4% (active),–
COc1ccc(Nc2ccccc2C(=O)O)cc1,3.4% (inactive),–

SMILES,inhibition (at 20 µM),inhibition [1]
COc1cccc(NC(=O)CCc2nnc3ccc(NCc4ccco4)nn23)c1,1.7% (inactive),–
O=C1Nc2ccccc2Oc2cc([N+](=O)[O-])ccc21,13% (inactive),–
CS(=O)(=O)C1=NN2C(=N)/C(=C\c3ccc(OCCOc4ccccc4)cc3)C(=O)N=C2S1,80.6% (active),–
Cn1c(N=Nc2ccccc2)nc2ccccc21,101% (active),–
COCCn1c(=NC(=O)CCS(=O)(=O)c2ccccc2)sc2c(OC)ccc(OC)c21,1.4% (inactive),–
COc1cc(/C=C(\C#N)c2nc3ccccc3[nH]2)cc(OC)c1O,69.9% (active),–
Cn1cccc1/C=C1\SC(=S)N(NC(=O)c2ccccc2O)C1=O,66.2% (inactive),25.2%
COc1ccc(CN2C(=O)/C(=C/c3ccc(-c4ccc(Cl)c(C(=O)O)c4)o3)SC2=S)cc1,139% (inactive),–
N#CC1CC(c2ccccc2)=NN1c1ccccc1[N+](=O)[O-] (stereo not given),-3.1% (inactive),–
Cc1cccn2c(=O)c(/C=C3\SC(=S)NC3=O)c(NCCCN3CCOCC3)nc12,75.8% (inactive),7.4%
CCN(CC)c1ccc2cc(/C(N)=N/NC(=O)c3cccs3)c(=O)oc2c1,99.5% (active),53.8%
O=C(O)C(Cc1ccccc1)N1C(=O)CCC1=O (stereo not given),-1.2% (inactive),–
CC(C(=O)Nc1ccc(O)cc1C(=O)O)N1C(=O)/C(=C\c2cccs2)SC1=S (stereo not given),50.1% (inactive),46.3%
O=C1NN(c2ccccc2)C(=O)/C1=C/c1ccc(-c2ccc(Cl)c(C(=O)O)c2)o1,34.7% (inactive),–
COc1ccccc1NC(=O)C(C)OC(=O)C1CC(=O)N(c2ccc3c(c2)OCCO3)C1 (stereo not given),1.1% (inactive),–
CCOC(=O)C1=NOC(CNC(=O)c2c(-c3ccccc3Cl)noc2C)C1 (stereo not given),0.6% (inactive),–
O=C(NN1C(=O)/C(=C/C=C/c2ccccc2)SC1=S)c1ccncc1,16.6% (inactive),–
Clc1ccc(/C=N/NC2=Nc3cccc4cccc2c34)cc1,43.5% (inactive),–
CC(C)/C=C1\CC/C(=C\c2ccc(N(C)C)cc2)C1=O,37.1% (inactive),–
CCOc1ccc(/C=C2/C(=O)N(c3ccc(OC)cc3)C(=S)N2CC(=O)OC)cc1OCC,2.5% (inactive),–
O=C(O)Cc1cc(I)c(Oc2ccc(O)c(I)c2)c(I)c1,68.9% (inactive),33.9%
CCOC(=O)CCSc1nc(C)cc(C(F)(F)F)c1C#N,82% (active),50.9%
CCCCOC(=O)c1ccc(N=Nc2c(C)c(C#N)c(O)[nH]c2=O)cc1,77.6% (active),93.8%

SMILES,inhibition (at 20 µM),inhibition [1]
Cc1ccc(S(=O)(=O)N(CC(=O)Nc2ccccc2C(=O)O)c2ccccc2C)cc1,9.7% (inactive),–
O=C(N/N=C/c1c(F)c(F)c(F)c(F)c1F)c1cccc(S(=O)(=O)N2CCOCC2)c1,0.1% (inactive),–
O=C(Nc1ccc([N+](=O)[O-])cc1)N1CCCCCC1,-1.7% (inactive),–
CC1(C)C(=O)OC(c2cccs2)C(C)(C)C1=O (stereo not given),0.5% (inactive),–
Cc1ccc(/C(O)=C2/C(=O)C(=O)N(CC(=O)O)C2c2ccc([N+](=O)[O-])cc2)cc1 (stereo not given),3.5% (inactive),–
NC(=O)CSc1nc(C23CC4CC(CC(C4)C2)C3)nc2ccccc12,-1.1% (inactive),–
CC(Oc1ccccc1)C(=O)Nc1oc(-c2ccco2)c(-c2ccco2)c1C#N (stereo not given),76.1% (active),–
COc1cc(/C=N/Nc2nc3ccccc3s2)cc([N+](=O)[O-])c1O,55.5% (active),–
COc1ccc(/C=C/c2cccc[n+]2C)c(O)c1,2.7% (inactive),–
CCOC(=O)C1CCN(C(=O)COc2ccc(S(=O)(=O)NC(C)C)cc2Cl)CC1,-0.9% (inactive),–
CCOc1ccc(NC(=O)C2CSC(c3ccncc3)=N2)cc1 (stereo not given),1.2% (inactive),–
CCN(CC)c1ccc2cc(C(N)=O)/c(=N\NC(=O)c3ccncc3)oc2c1,97.7% (active),54.3%
Cc1ccc(/C=C(\C#N)C(=O)NC(C)c2ccccc2)o1 (stereo not given),0.2% (inactive),–
COC(=O)C1CCCCN1C(=O)c1cccc(OC2CCN(C(=O)C3CC3)CC2)c1 (stereo not given),1.5% (inactive),–
O=C(OCCN1C(=O)c2cccc3c(N4CCOCC4)ccc(c23)C1=O)c1ccccc1Cl,151% (inactive),–
COC(=O)N=Nc1c(O)n(Cc2ccccc2)c2ccccc12,-1.9% (inactive),–
O=C(NCC1CCCO1)c1ccc(CNS(=O)(=O)c2cccc(Cl)c2)cc1 (stereo not given),-0.3% (inactive),–
N#Cc1c(-c2ccccc2)nc(SCC(=O)Nc2ccccc2)[nH]c1=O,22% (inactive),–
CN1CCN(c2cc(N3CCN(C(=O)c4ccco4)CC3)c3c4c(onc24)-c2ccccc2C3=O)CC1,5.9% (inactive),–
O=C(N/N=C/c1cccc([N+](=O)[O-])c1)c1ccc2nc[nH]c2c1,-2.3% (inactive),–
CN(C)c1cncc(C(=O)O)c1,-0.6% (inactive),–
Cc1nonc1OCCNC(=O)C12CC3CC(CC(C3)C1)C2,0.6% (inactive),–
Oc1[nH]c2ccccc2c1N=Nc1ccccc1,146% (inactive),–
